Measurements reported in a collection of fitness landscapes (doi:10.1016/j.celrep.2020.107928).
Whole data set: some 81,000 sequences, median “one-hybrid fitness for binding NBS DNA” near -0.1, cut for the highest 2% near 0.36. For the sample, the highest values were picked, then their nearest neighbours and some sequences at random.

B1: Caulobacter ParB omega fusion; a variant is named by its letters at X, in order, B8GW30 (parent)
chain: MESVVVGEPGMSEGRRGLGRGLSALLGEVDAAPAQAPGEQLGGSREAPIEILQRNPDQPRRTFREEDLEDLSNSIREKGVLQPILVRPSPDTAGEYQIVAGERAWRAAQRAGLKTVPIMVRELDDLAVLEIGIIENVQRADLNVLEEALSYKVLMEKFERTQENIAQTIGKSXSHVANXMRLLXLPDEVQSYLVSGELTAXHARAIAAAADPVALAKQIIEGGLSVRETEALARKAPNLSAGKSKGGRPPRVKDTDTQALESDLSSVLGLDVSIDHRGSTGTLTITYATLEQLDDLCNRLTRGI

Variants of: B1
Assay: one-hybrid fitness for binding NBS DNA (the Noc-binding site; scaled: cognate 1, non-cognate 0); higher = stronger binding
Conditions: with NBS DNA site
Summary of the method: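 Bacterial one-hybrid selection in E. coli USO rpoZ- hisB- pyrF- with a HIS3 reporter carrying the site 19 bp from the promoter, screening Caulobacter ParB libraries with four specificity codons randomised (NNS). Cells grew 48 hours at 37°C on M9-minus-histidine plus 0.1 mM IPTG and 5 mM 3-AT. Plasmids before and after selection were Illumina-sequenced, three replicate libraries pooled, and variants under 10 reads dropped. Fitness is the log change in variant-to-wild-type read ratio, rescaled to cognate 1, non-cognate 0.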

one-hybrid fitness for binding NBS DNA, 0.42:
RLAR

one-hybrid fitness for binding NBS DNA, 0.364:
QCGA
QCIS

one-hybrid fitness for binding NBS DNA, 0.432:
QCYS

one-hybrid fitness for binding NBS DNA, 0.379:
QCMS

one-hybrid fitness for binding NBS DNA, 0.412:
QRAQ

one-hybrid fitness for binding NBS DNA, 0.337:
QSYS

one-hybrid fitness for binding NBS DNA, 0.438:
RSAR

one-hybrid fitness for binding NBS DNA, 0.302:
QRAF
QSMS

one-hybrid fitness for binding NBS DNA, 0.653:
QRGA
RCKT
RKKS

one-hybrid fitness for binding NBS DNA, 0.583:
QRAH
RKTS

one-hybrid fitness for binding NBS DNA, 0.304:
QWNR

one-hybrid fitness for binding NBS DNA, 0.255:
QTGN

one-hybrid fitness for binding NBS DNA, 0.247:
RLFR

one-hybrid fitness for binding NBS DNA, 0.211:
RKVH

one-hybrid fitness for binding NBS DNA, 0.529:
RCAR

one-hybrid fitness for binding NBS DNA, 0.252:
RKKN

one-hybrid fitness for binding NBS DNA, 0.28:
RSFR
QIAT
QCDS

one-hybrid fitness for binding NBS DNA, 0.692:
YKDH

one-hybrid fitness for binding NBS DNA, 0.264:
QRAP

one-hybrid fitness for binding NBS DNA, 0.24:
RTTH

one-hybrid fitness for binding NBS DNA, 0.428:
RRNM

one-hybrid fitness for binding NBS DNA, 0.291:
QSGA

one-hybrid fitness for binding NBS DNA, 0.22:
QRFM

one-hybrid fitness for binding NBS DNA, 0.314:
FMPK

one-hybrid fitness for binding NBS DNA, 0.358:
RISS

one-hybrid fitness for binding NBS DNA, 0.426:
RKVS

one-hybrid fitness for binding NBS DNA, 0.597:
QRFS

one-hybrid fitness for binding NBS DNA, 0.285:
RFTS

one-hybrid fitness for binding NBS DNA, 0.406:
CWIG

one-hybrid fitness for binding NBS DNA, 0.533:
QCAT

one-hybrid fitness for binding NBS DNA, 0.41:
QHAT

one-hybrid fitness for binding NBS DNA, 0.256:
QSFS

one-hybrid fitness for binding NBS DNA, 0.366:
RKRY

one-hybrid fitness for binding NBS DNA, 0.27:
RAFR

one-hybrid fitness for binding NBS DNA, 0.397:
QCFS

one-hybrid fitness for binding NBS DNA, 0.201:
QRFP

one-hybrid fitness for binding NBS DNA, 0.246:
QTGC

one-hybrid fitness for binding NBS DNA, 0.326:
QAFT

one-hybrid fitness for binding NBS DNA, 0.238:
RSVT

one-hybrid fitness for binding NBS DNA, 0.297:
YKDS

one-hybrid fitness for binding NBS DNA, 0.242:
RFAR

one-hybrid fitness for binding NBS DNA, 0.298:
RRVG

one-hybrid fitness for binding NBS DNA, 0.623:
RAKT
RIKT

one-hybrid fitness for binding NBS DNA, 0.424:
QTGH

one-hybrid fitness for binding NBS DNA, 0.748:
QCRS

one-hybrid fitness for binding NBS DNA, 0.208:
QHGA

one-hybrid fitness for binding NBS DNA, 0.312:
QHFT

one-hybrid fitness for binding NBS DNA, 0.401:
QAAT

one-hybrid fitness for binding NBS DNA, 0.25:
QRAD

one-hybrid fitness for binding NBS DNA, 0.427:
RHAR

one-hybrid fitness for binding NBS DNA, 0.356:
QSAS

one-hybrid fitness for binding NBS DNA, 0.484:
RTTS

one-hybrid fitness for binding NBS DNA, 0.578:
RHKT

one-hybrid fitness for binding NBS DNA, 0.606:
RMKT

one-hybrid fitness for binding NBS DNA, 0.352:
QCRP

one-hybrid fitness for binding NBS DNA, 0.461:
RRKG

one-hybrid fitness for binding NBS DNA, 0.395:
QSAT

one-hybrid fitness for binding NBS DNA, 0.396:
QLAT
RLTS

one-hybrid fitness for binding NBS DNA, 0.221:
QAGA
RMFS

one-hybrid fitness for binding NBS DNA, 0.446:
RHTS

one-hybrid fitness for binding NBS DNA, 0.289:
QLFT
QRFC

one-hybrid fitness for binding NBS DNA, 0.414:
QKMS

one-hybrid fitness for binding NBS DNA, 0.465:
RKKH

one-hybrid fitness for binding NBS DNA, 0.318:
RCKY

one-hybrid fitness for binding NBS DNA, 0.38:
RKKY

one-hybrid fitness for binding NBS DNA, 0.64:
QSRS

one-hybrid fitness for binding NBS DNA, 0.557:
QTGS

one-hybrid fitness for binding NBS DNA, 0.404:
QRAM
QRMK

one-hybrid fitness for binding NBS DNA, 0.296:
RMVT

one-hybrid fitness for binding NBS DNA, 0.232:
QSIS

one-hybrid fitness for binding NBS DNA, 0.516:
RCTS

one-hybrid fitness for binding NBS DNA, 0.618:
RSKT

one-hybrid fitness for binding NBS DNA, 0.332:
QRAE

one-hybrid fitness for binding NBS DNA, 0.684:
QRAS

one-hybrid fitness for binding NBS DNA, 0.226:
QRFQ

one-hybrid fitness for binding NBS DNA, 0.451:
QCAS

one-hybrid fitness for binding NBS DNA, 0.512:
YKDR
RFKT

one-hybrid fitness for binding NBS DNA, 0.216:
RMKM

one-hybrid fitness for binding NBS DNA, 0.391:
QRAC

one-hybrid fitness for binding NBS DNA, ≤ 0.2:
SLQG
DCLR
PTRA
RWVV
QMMQ
CVMR
TNHL
ESDR
LVTW
PNSF
LPGR
QLIH
RCKG
RRDM
RCNM
YVLT
LIAF
KLGG
ELRQ
RSSE
GPWL
QLGA
PSYL
ACER
PNTQ
RLAN
RIAN
RHAD
RAAN
FGDR
GIAC
MKIR
FHKW
PVKH
TANL
VPPG
KWAS
RSAH
RPAR
PHEL
IQNS
WRET
AVER
TMML
YKYT
YKNR
YKYR
YKNT
YKDN
PGCP
ARAS
RMPC
IYSS
KREW
VDGI
QVNY
CDAR
CPEM
GLTI
PMWG
NFKT
RSKP
RAKN
RFVT
PIPI
SQAS
ERWR
DMMR
DFLL
AIKF
LHHN
WGHS
RCSQ
RHKD
RPKT
RIKN
RHVT
REKT
HNER
YSVR
NNAI
ECLL
LKEG
QSAP
QPAT
QAAH
QLAH
QSAN
DLIW
GYPG
MTVA
ELQY
NMPC
YMLA
PNNH
STTR
GQTC
PTRL
ITAS
QHAD
HTGM
DSKV
QPFS
QPAS
LCKS
STRH
SLSS
AMPP
HDRS
NECS
AAGK
QPEY
QCAQ
QCAC
QCAM
QRFD
QSIQ
KPVS
YYMR
RFQM
GDHK
LAMD
SSIR
QCAN
RKKD
RKYY
RKKP
RKVN
RKVD
RKVY
RKDY
HLAI
KRLI
TRHK
TTRF
RAYA
ISTD
AALA
TDSY
AIFT
PYDR
VNLC
PDQF
LEGG
TKHA
QTGD
QTGP
LWYM
PADY
QSPS
QPYS
CWIS
CWRG
PLRP
SMYN
RGCR
TCIC
TTYN
TLLD
KIRT
QPRS
RATH
RPTS
RLTP
RATD
RLTH
RTTP
YRMT
EQDS
AANY
LYKT
ECMG
FKTC
RITH
RSTD
RITN
RHTN
RKTD
RSTH
RHTP
LQLL
ECRD
QQMC
IARN
SSHP
VQNC
RMTN
RMTD
YHNT
PFSK
QSMQ
QAMQ
QCMK
QSMK
QKMH
QKMD
QPMS

one-hybrid fitness for binding NBS DNA, 0.433:
RATS
RSTS
RMTS

one-hybrid fitness for binding NBS DNA, 0.385:
RAAR
YKDT
QRMQ

one-hybrid fitness for binding NBS DNA, 0.206:
RHFR

one-hybrid fitness for binding NBS DNA, 0.39:
QRAN

one-hybrid fitness for binding NBS DNA, 0.353:
QRFN

one-hybrid fitness for binding NBS DNA, 0.348:
IDNR

one-hybrid fitness for binding NBS DNA, 0.233:
RKTH

one-hybrid fitness for binding NBS DNA, 0.243:
RIFR
RIVT

one-hybrid fitness for binding NBS DNA, 0.237:
RAVT

one-hybrid fitness for binding NBS DNA, 0.384:
RIAR
RITS

one-hybrid fitness for binding NBS DNA, 0.299:
QCPS
